The panel holds about 83,000 compounds, 20% with a hit somewhere; the sample as a whole holds those more often.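 Compound tested at a single concentration for 48 hours in 96-well plates; a percent growth value below 10 was scored as active.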 Unmarked numbers belong to inactive results. The source made the active and inactive calls.
Experiments:
Test in all cases: NCI-60 one-dose screen, 48 h (100 = growth as untreated, 0 = no growth, -100 = all killed)
Details in all cases: 10 µM unless noted
DU-145 prostate = test system: DU-145 prostate
K-562 leukemia = test system: K-562 leukemia
MALME-3M melanoma = test system: MALME-3M melanoma
MDA-MB-231 breast = test system: MDA-MB-231 breast
RXF 393 renal = test system: RXF 393 renal
SF-268 CNS = test system: SF-268 CNS
SF-295 CNS = test system: SF-295 CNS
UACC-257 melanoma = test system: UACC-257 melanoma
M14 melanoma = test system: M14 melanoma
HCT-15 colon = test system: HCT-15 colon
HT29 colon = test system: HT29 colon
SNB-75 CNS = test system: SNB-75 CNS
SNB-19 CNS = test system: SNB-19 CNS
U251 CNS = test system: U251 CNS
PC-3 prostate = test system: PC-3 prostate
SK-MEL-5 melanoma = test system: SK-MEL-5 melanoma
UACC-62 melanoma = test system: UACC-62 melanoma
LOX IMVI melanoma = test system: LOX IMVI melanoma
SK-MEL-28 melanoma = test system: SK-MEL-28 melanoma

Row | Compound | growth (DU-145 prostate) | growth (K-562 leukemia) | growth (MALME-3M melanoma) | growth (MDA-MB-231 breast) | growth (RXF 393 renal) | growth (SF-268 CNS) | growth (SF-295 CNS) | growth (UACC-257 melanoma) | growth (M14 melanoma) | growth (HCT-15 colon) | growth (HT29 colon) | growth (SNB-75 CNS) | growth (SNB-19 CNS) | growth (U251 CNS) | growth (PC-3 prostate) | growth (SK-MEL-5 melanoma) | growth (UACC-62 melanoma) | growth (LOX IMVI melanoma) | growth (SK-MEL-28 melanoma)
1 | COc1ccc(-c2c3c(nc4n[nH]c(-c5ccc(Cl)cc5)c24)-c2ccccc2C(=O)C3=O)cc1 | 22.4% | 4.49% (active) | -32.4% (active) | -28% (active) | 14.1% | -38.8% (active) | 77.4% | 11% | -28.4% (active) | 21.6% | -11.8% (active) | 54.3% | 44.3% | -40.2% (active) | 7.97% (active) | 5.41% (active) | -33.7% (active) | -50.9% (active) | 30.4%
2 | CCOC(=O)c1c2c(n3ccc(NC(=O)CCN4CCCCC4)cc13)C(=O)c1ncccc1C2=O | -93.9% (active) | -48.2% (active) | -71.7% (active) | -72.9% (active) | 41.4% | 36.6% | 35.3% | 21.2% | -77.9% (active) | -62.9% (active) | -61.5% (active) | 23.9% | -42.7% (active) | -86.3% (active) | 47.3% | -83.6% (active) | -50.6% (active) | -63.9% (active) | -64.7% (active)
3 | CC1=C(NCCN2CCCC2)C(=O)c2c(OCc3ccc(C(F)(F)F)cc3)cccc2C1=O | 92.1% | -14.8% (active) | 104% | 81.4% | 88.5% | 77.1% | 76.7% | 65.1% | -82.2% (active) | 70.9% | 42.4% | 82.1% | 95.3% | 69.9% | 47.4% | 85.2% | 99.9% | 68.4% | 54.6%
4 | Cc1ccc(S(=O)(=O)n2cc(-c3csc(-c4cn(C)c5ncccc45)n3)c3ccccc32)cc1 | 78.3% | 26.7% | 68.5% | 42.6% | 74.3% | 74.1% | 41.9% | 70.8% | 34.2% | 35.8% | 19.3% | 45.8% | 85% | 51.9% | 44.8% | 39.4% | 58.1% | 51.2% | 58.8%
5 | O=C1c2cccnc2C(=O)c2c1c(C(=O)OCCN1CCCCC1)c1ccccn21 | -89.7% (active) | -40.9% (active) | -74.3% (active) | -27.9% (active) | -44.5% (active) | -19.8% (active) | -37% (active) | -75% (active) | -20.8% (active) | -48.4% (active) | -9.8% (active) | -63.7% (active) | -31.8% (active) | -29.9% (active) | 9.27% (active) | -97% (active) | -41.2% (active) | -58.6% (active) | -37.9% (active)
6 | COC(=O)[C@@H]1CC[C@]2(C)[C@H](CC[C@@H]3O[C@@]32C)[C@@]1(C)CC(=O)c1ccoc1 | 112% | 100% | 97.7% | 88.3% | 111% | 103% | 104% | 88.4% | 108% | 103% | 93.2% | 114% | 91.1% | 91.8% | 86% | 97.4% | 89.5% | 98.6% | 104%
7 | O=C1c2ccccc2-c2nccc3cc(Cl)nc1c23 | 37.3% | -6.02% (active) | -65.6% (active) | 78.7% | -43.1% (active) | 24.6% | 53.2% | 58.6% | -63.4% (active) | 17.6% | 14.3% | 65.1% | 105% | 32.8% | 8.78% (active) | -89% (active) | 27.7% | -22.5% (active) | 55.8%
8 | CC(C)[C@H]1COC(=O)N1[C@@H]1C(=O)N([C@@H](CCC(=O)N2CCN(C3CCCC3)CC2)C(=O)N[C@@H]2CCCc3ccccc32)[C@@H]1/C=C/c1cccc(Br)c1 | 40.5% | 41.9% | 13.1% | 26.3% | 53.3% | 8.27% (active) | 51.5% | -34.6% (active) | 25.8% | 20.9% | -15.3% (active) | 50% | 44.7% | 27.5% | 29.7% | -82.2% (active) | 47.3% | -32% (active) | 32.2%

Source: PubChem BioAssay (NCI)
